Experimental data as given in PubChem BioAssay.
Activity calls are given as the source filed them.

Test: growth modulation of vineyard yeast isolate – strain RM11-1a, OD600, basal, 24 h, primary screen (AID 1177);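 also: cultures grown under basal conditions with no added stressor; test concentration not given here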
Details: S. cerevisiae RM11-1a growth, OD600, 24 h; higher = more signal, called active from +8 up or from −8 down

z-score, inactive:
Cc1ccc(S[C@]2(C(=O)O)CC(=O)N(Cc3cc(C(F)(F)F)cc(C(F)(F)F)c3)[C@@H]2c2ccc(CO)cc2)cc1 0.988
CC(C)Cc1ccc(CN2CC[C@@H](NC(=O)Nc3ccccc3)C2)cc1 -4.95
C=CC1c2cc(O)c(OC)cc2CCN1Cc1cc2c(cc1Br)OCO2 (stereo not given) -2.09
O=C1O[C@H](c2ccccc2)[C@H](c2ccccc2)N2[C@H]1[C@@H](C(=O)N1CCN(c3ncccn3)CC1)[C@]1(C(=O)Nc3ccc(C#CC4(O)CCCCCC4)cc31)[C@H]2c1ccc(OCCO)cc1 3.34
COC(=O)C(CC#Cc1ccc2c(c1)[C@]1(C(=O)N2)[C@H](c2ccccc2OCCO)N2[C@H](c3ccccc3)[C@H](c3ccccc3)OC(=O)[C@H]2[C@@H]1C(=O)NC[C@H](O)c1ccccc1)C(=O)OC 2.22
Cc1ccccc1C(O)C1C=CC2C(=O)N(C)C(=O)C2N1N(c1ccccc1)c1ccccc1 (stereo not given) 0.591
CCC[C@@H]1C[C@@]1(CCC)[C@@H](NC(=O)OCc1ccccc1)c1ccc(-c2ccccc2)cc1 0.259
CN(C)C(=O)C1N=C(c2ccc(OCCCO)cc2)N(c2ccccc2)O1 (stereo not given) 0.353
O=C1O[C@H](c2ccccc2)[C@H](c2ccccc2)N2[C@H]1[C@@H](C(=O)O)[C@]1(C(=O)Nc3ccc(C#CC4=CCCCC4)cc31)[C@H]2c1ccc(O)cc1 0.168
C=CCOC(=O)[C@H]1[C@@H]2C(=O)O[C@@H](c3ccccc3)[C@@H](c3ccccc3)N2[C@@H](c2ccc(OCCOC(=O)[C@H]3C[C@H]4C(=O)N[C@@H](CCCCNC(C)=O)C(=O)N4[C@H]3c3ccc(O)cc3)cc2)[C@]12C(=O)Nc1ccccc12 -2.05
